Assay results: the supplement of paper PMC10849652
Of roughly 8,800 targets only a part is listed; those with a hit were picked by preference. About 0.5% of all pairs of compound and target were hits.

Columns and labels:
Experiment in all cases: log2 fold change, soluble protein after heating vs DMSO (PISA); higher = thermal stabilisation; K562 lysate, 10 uM; active = over 0.2 and 3.5 SD of the protein, either way, in both replicates (recomputed)
erlotinib = compound: C#Cc1cccc(Nc2ncnc3cc(OCCOC)c(OCCOC)cc23)c1 [erlotinib]
Method in brief: (§1)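 Log-two fold change in thermal stability relative to solvent controls is reported from duplicates. For each sample, crude K562 extract from dounce-homogenised pellets in PBS pH 7.4 with 1 mM MgCl2, at 1 mg/mL protein, was treated with 10 μM compound for 30 min. Aliquots heated for 3 min across 48°C-58°C were pooled, brought to 0.5% NP-40 at 4°C and cleared at 21,000xg for 90 min. The supernatant was quantified by TMTpro 16plex LC-MS/MS with channel sums equalised.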

[1] = compound: C/C(=N\NC(=O)C1=CC(=CC=C1)S(=O)(=O)N2CCOCC2)/C3=C(C=CC(=C3)Cl)O
Method in brief: as §1

[2] = compound: C1=CC(=CC=C1C2=NC3=C(N2)C=C(C=C3)C(=O)N)OC4=CC=C(C=C4)Cl
Method in brief: as §1

[3] = compound: C1=CC2=C(C=CC(=C2)/C=C\3/C(=O)NC(=NCC4=CC=CS4)S3)N=C1
Method in brief: as §1

[4] = compound: C1=CC2=NC=CN=C2C=C1/C=C/3\C(=O)NC(=O)S3
Method in brief: as §1

[5] = compound: C1=CC=C(C=C1)C2=NC(=C(N2)C3=CC=NC=C3)C4=CC(=C(C=C4)Cl)O
Method in brief: as §1

[6] = compound: C1=CC=C2C(=C1)C3=NNC4=CC=CC(=C43)C2=O
Method in brief: as §1

[7] = compound: C1CCN(C1)C(=O)NC2=CC=CC(=C2)NC3=NC=C(C(=N3)NCCC4=CN=CN4)Br
Method in brief: as §1

[8] = compound: C1CN(CCC1(CC2=CC=C(C=C2)Cl)N)C3=NC=NC4=C3C=CN4
Method in brief: as §1

IRAK-1-4 Inhibitor I = compound: C1COCCN1CCN2C3=CC=CC=C3N=C2NC(=O)C4=CC(=CC=C4)[N+](=O)[O-] [IRAK-1-4 Inhibitor I]
Method in brief: as §1

ibrutinib = compound: C=CC(=O)N1CCC[C@@H](n2nc(-c3ccc(Oc4ccccc4)cc3)c3c(N)ncnc32)C1 [ibrutinib]
Method in brief: as §1

[9] = compound: CC(=O)c1cnc2ccc(-c3cc(Cl)c(O)c(Cl)c3)nc2c1N[C@H]1CC[C@H](CN(C)C)CC1
Method in brief: as §1

ralimetinib = compound: CC(C)(C)Cn1c(N)nc2ccc(-c3[nH]c(C(C)(C)C)nc3-c3ccc(F)cc3)nc21 [ralimetinib]
Method in brief: as §1

[10] = compound: CC(C)(O)CC(=O)NCCn1ccc2ncnc(Nc3ccc(Oc4cccc(C(F)(F)F)c4)c(Cl)c3)c21
Method in brief: as §1

[11] = compound: CC(C)C1=C2N=C(C=C(N2N=C1)NCC3=CC=CC=C3)NCCCCCCN
Method in brief: as §1

[12] = compound: CC1=C(C(CC(=O)N1)C2=CC=C(C=C2)C(F)(F)F)C(=O)NC3=C(C=C4C(=C3)C=NN4)F
Method in brief: as §1

[13] = compound: CC1=C(C2=C(C=C1)C(=O)C3=CC=CC=C3N2CCCN)C
Method in brief: as §1

[14] = compound: CC1=C(C=C(C=C1)NC(=O)C2=CC(=CC=C2)C(C)(C)C#N)NC3=CC4=C(C=C3)N=CN(C4=O)C
Method in brief: as §1

[15] = compound: CC1=C(C=C(C=C1)NC(=O)C2=CC(=CC=C2)N(C)C)NC(=O)C3=CC=C(C=C3)O
Method in brief: as §1

[16] = compound: CC1=CC=C(C=C1)SC2=C3C=C(SC3=CN=C2)C(=O)N
Method in brief: as §1

Measured: log2 fold change

EPB41, A0A2R8Y6D0
inactive: erlotinib 0.134 | [1] 0.064 | [2] -0.187 | [3] -0.012 | [4] -0.004 | [5] 0.066 | [6] -0.004 | [7] -0.042 | [8] 0.054 | IRAK-1-4 Inhibitor I -0.071 | ibrutinib 0.04 | [9] 0.007 | ralimetinib 0.171 | [10] 0.094 | [11] -0.061 | [12] -0.012 | [13] 0 | [14] -0.065 | [15] 0.078 | [16] -0.02

EMP3 (UniProt P54852)
Sequence of UniProt P54852 (P54852 whole entry, looked up): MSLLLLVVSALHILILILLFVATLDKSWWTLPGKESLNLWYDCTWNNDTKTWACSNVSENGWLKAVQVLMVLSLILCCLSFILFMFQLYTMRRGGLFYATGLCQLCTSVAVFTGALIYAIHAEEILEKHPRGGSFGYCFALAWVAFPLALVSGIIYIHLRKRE
inactive: erlotinib 0.008 | [1] -0.015 | [2] 0.018 | [3] 0.017 | [4] 0.004 | [5] 0 | [6] 0.007 | [7] -0.002 | [8] 0.029 | IRAK-1-4 Inhibitor I 0.053 | ibrutinib 0.045 | [9] -0.012 | ralimetinib 0.088 | [10] -0.081 | [11] 0 | [12] 0.013 | [13] -0.003 | [14] 0.041 | [15] -0.036 | [16] -0.01

EP300 (UniProt Q09472)
inactive: erlotinib 0.017 | [1] 0.011 | [2] -0.024 | [3] -0.017 | [4] 0.078 | [5] -0.015 | [6] -0.019 | [7] -0.033 | [8] 0 | IRAK-1-4 Inhibitor I -0.006 | ibrutinib 0.084 | [9] 0.117 | ralimetinib -0.026 | [10] -0.011 | [11] -0.07 | [12] 0.423 | [13] -0.011 | [14] -0.035 | [15] -0.025 | [16] -0.008

DVL2 (UniProt O14641)
Sequence of UniProt O14641 (O14641 whole entry, looked up): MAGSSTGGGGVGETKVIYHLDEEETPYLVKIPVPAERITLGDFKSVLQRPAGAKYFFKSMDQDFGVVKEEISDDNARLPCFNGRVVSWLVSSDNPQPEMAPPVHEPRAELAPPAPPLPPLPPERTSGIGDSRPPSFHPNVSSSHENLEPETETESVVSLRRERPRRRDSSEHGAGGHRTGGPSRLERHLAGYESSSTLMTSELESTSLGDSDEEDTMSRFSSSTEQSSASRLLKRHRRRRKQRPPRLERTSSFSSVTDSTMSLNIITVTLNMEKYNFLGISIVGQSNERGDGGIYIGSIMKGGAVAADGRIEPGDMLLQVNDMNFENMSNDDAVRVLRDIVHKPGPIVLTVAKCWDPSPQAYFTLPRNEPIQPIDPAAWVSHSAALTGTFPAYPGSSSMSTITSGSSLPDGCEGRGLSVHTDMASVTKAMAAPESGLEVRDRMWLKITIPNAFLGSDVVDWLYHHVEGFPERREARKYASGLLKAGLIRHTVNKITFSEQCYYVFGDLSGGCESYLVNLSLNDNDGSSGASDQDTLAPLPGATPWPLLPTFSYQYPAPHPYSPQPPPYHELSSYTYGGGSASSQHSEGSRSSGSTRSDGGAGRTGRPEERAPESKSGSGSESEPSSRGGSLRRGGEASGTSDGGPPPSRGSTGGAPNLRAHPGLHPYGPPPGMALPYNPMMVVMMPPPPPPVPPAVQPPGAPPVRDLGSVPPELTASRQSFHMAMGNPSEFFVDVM
inactive: erlotinib 0.012 | [1] -0.028 | [2] 0.011 | [3] -0.015 | [4] 0.03 | [5] -0.055 | [6] -0.029 | [7] 0.001 | [8] 0.067 | IRAK-1-4 Inhibitor I -0.073 | ibrutinib -0.032 | [9] 0.085 | ralimetinib 0.022 | [10] 0.032 | [11] -0.019 | [12] 0.028 | [13] -0.056 | [14] -0.072 | [15] 0.045 | [16] 0.11

FYB1 isoform 3 (UniProt O15117)
Sequence of UniProt O15117 (O15117 whole entry, looked up): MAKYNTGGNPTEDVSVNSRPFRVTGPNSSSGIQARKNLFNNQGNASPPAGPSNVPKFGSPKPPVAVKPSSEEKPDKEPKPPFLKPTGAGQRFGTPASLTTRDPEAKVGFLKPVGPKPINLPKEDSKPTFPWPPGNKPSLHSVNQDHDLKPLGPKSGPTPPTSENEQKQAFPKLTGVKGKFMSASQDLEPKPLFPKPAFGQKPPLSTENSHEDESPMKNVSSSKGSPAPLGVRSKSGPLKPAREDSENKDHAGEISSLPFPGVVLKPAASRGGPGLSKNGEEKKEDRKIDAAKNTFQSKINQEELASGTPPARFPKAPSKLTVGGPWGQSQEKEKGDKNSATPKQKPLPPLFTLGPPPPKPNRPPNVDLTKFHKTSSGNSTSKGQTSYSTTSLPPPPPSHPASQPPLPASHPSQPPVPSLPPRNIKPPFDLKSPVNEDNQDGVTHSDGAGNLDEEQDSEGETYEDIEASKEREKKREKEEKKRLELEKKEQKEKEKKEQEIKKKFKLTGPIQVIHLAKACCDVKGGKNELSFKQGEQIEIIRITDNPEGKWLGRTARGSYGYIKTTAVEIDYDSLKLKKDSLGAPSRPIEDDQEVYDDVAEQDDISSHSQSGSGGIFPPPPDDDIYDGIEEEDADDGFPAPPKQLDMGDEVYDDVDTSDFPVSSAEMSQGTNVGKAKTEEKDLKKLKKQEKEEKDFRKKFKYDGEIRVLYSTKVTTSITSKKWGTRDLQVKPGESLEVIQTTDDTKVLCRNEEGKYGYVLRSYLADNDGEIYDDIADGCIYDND
inactive: erlotinib -0.019 | [1] -0.043 | [2] -0.003 | [3] -0.073 | [4] 0.009 | [5] 0.015 | [6] -0.025 | [7] -0.012 | [8] 0.028 | IRAK-1-4 Inhibitor I 0.024 | ibrutinib -0.008 | [9] -0.01 | ralimetinib -0.022 | [10] -0.008 | [11] 0.005 | [12] -0.017 | [13] -0.042 | [14] 0.059 | [15] 0.008 | [16] -0.013

FBXO30 (UniProt Q8TB52)
inactive: erlotinib 0.006 | [1] -0.064 | [2] -0.031 | [3] 0.014 | [4] -0.038 | [5] -0.008 | [6] 0.042 | [7] -0.014 | [8] -0.007 | IRAK-1-4 Inhibitor I -0.018 | ibrutinib 0.022 | [9] -0.007 | ralimetinib 0.057 | [10] 0.046 | [11] -0.009 | [12] -0.003 | [13] 0.013 | [14] 0.016 | [15] 0.006 | [16] 0.016

FTL (UniProt P02792)
Sequence of UniProt P02792 (P02792 whole entry, looked up): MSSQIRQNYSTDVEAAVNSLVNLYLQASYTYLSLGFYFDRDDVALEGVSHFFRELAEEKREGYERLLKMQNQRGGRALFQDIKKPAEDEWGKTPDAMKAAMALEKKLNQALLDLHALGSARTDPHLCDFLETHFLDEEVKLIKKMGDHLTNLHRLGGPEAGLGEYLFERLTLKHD
inactive: erlotinib -0.14 | [1] -0.599 | [2] -0.077 | [3] -0.027 | [4] -0.006 | [5] 0.11 | [6] 0.012 | [7] -0.063 | [8] -0.034 | IRAK-1-4 Inhibitor I 0.169 | ibrutinib -0.026 | [9] -0.025 | ralimetinib -0.146 | [10] -0.257 | [11] 0.023 | [12] 0.027 | [13] 0.041 | [14] 0.023 | [15] 0.033 | [16] 0.053

FTSJ3 (UniProt Q8IY81)
Sequence of UniProt Q8IY81 (Q8IY81 whole entry, looked up): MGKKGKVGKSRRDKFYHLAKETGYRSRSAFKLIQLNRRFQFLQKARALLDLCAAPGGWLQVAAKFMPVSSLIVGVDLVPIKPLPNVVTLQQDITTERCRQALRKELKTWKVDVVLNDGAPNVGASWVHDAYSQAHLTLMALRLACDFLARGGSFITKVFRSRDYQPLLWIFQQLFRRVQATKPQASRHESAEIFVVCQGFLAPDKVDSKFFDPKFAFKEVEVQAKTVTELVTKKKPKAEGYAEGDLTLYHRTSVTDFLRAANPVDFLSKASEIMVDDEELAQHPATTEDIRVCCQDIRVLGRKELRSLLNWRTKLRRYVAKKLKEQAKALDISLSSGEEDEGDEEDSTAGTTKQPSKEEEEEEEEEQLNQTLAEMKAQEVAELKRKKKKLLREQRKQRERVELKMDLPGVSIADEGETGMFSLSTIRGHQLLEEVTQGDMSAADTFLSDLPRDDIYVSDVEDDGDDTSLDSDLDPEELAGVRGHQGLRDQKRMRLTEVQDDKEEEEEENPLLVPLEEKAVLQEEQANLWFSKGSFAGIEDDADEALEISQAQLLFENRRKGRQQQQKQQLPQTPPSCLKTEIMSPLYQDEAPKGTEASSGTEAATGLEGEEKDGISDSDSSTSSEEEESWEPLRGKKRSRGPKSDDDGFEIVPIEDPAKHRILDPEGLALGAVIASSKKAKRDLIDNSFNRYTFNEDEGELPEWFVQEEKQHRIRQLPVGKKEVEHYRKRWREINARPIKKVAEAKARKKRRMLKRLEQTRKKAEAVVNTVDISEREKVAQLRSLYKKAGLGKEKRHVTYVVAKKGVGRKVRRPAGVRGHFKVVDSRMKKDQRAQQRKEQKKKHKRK
inactive: erlotinib 0.064 | [1] -0.157 | [2] 0.002 | [3] -0.014 | [4] -0.028 | [5] 0.025 | [6] 0.065 | [7] 0.012 | [8] 0.022 | IRAK-1-4 Inhibitor I -0.018 | ibrutinib 0.05 | [9] 0.005 | ralimetinib 0.026 | [10] -0.033 | [11] 0.086 | [12] 0.016 | [13] -0.037 | [14] -0.01 | [15] 0.002 | [16] 0.04

FPGT (UniProt O14772)
Sequence of UniProt O14772 (O14772 whole entry, looked up): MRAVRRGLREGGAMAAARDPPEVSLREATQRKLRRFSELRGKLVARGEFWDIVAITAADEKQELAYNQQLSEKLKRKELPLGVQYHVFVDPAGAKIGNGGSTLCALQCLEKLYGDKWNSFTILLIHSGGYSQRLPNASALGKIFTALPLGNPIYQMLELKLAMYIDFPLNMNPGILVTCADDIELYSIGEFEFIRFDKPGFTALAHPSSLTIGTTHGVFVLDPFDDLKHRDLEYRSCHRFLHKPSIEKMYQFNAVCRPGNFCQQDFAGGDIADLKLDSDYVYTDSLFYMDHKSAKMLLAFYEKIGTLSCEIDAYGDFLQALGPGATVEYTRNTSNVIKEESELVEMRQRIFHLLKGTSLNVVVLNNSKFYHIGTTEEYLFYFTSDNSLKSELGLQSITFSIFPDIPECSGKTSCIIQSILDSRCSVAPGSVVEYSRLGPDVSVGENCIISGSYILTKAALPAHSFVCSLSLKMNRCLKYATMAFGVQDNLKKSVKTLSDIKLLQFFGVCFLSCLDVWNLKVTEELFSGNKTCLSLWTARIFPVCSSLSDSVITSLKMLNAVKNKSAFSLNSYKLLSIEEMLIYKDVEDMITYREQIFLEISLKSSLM
inactive: erlotinib 0.031 | [1] -0.005 | [2] -0.003 | [3] 0.011 | [4] 0.023 | [5] -0.002 | [6] -0.108 | [7] 0.006 | [8] -0.013 | IRAK-1-4 Inhibitor I 0.023 | ibrutinib -0.016 | [9] -0.033 | ralimetinib 0.005 | [10] 0.011 | [11] 0.014 | [12] 0.009 | [13] 0.029 | [14] 0.02 | [15] 0.003 | [16] -0.033

GALNT2 (UniProt Q10471)
Sequence of UniProt Q10471 (Q10471 whole entry, looked up): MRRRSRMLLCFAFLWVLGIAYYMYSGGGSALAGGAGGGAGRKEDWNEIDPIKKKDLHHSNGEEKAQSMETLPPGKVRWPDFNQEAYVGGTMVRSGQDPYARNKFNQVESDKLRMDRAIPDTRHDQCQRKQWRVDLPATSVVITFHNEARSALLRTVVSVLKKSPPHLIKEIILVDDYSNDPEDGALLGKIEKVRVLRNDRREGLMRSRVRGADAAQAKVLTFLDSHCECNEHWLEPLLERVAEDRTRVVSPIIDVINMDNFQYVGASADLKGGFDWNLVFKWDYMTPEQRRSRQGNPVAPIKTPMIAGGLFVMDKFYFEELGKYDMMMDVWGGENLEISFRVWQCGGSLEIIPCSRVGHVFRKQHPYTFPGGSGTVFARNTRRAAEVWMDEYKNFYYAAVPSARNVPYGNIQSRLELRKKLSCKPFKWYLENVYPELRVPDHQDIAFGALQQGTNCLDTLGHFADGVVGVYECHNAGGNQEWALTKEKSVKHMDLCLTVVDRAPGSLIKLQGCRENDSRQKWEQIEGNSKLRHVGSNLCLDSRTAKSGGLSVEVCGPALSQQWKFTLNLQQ
inactive: erlotinib -0.028 | [1] 0.005 | [2] -0.098 | [3] 0.054 | [4] -0.004 | [5] -0.04 | [6] -0.056 | [7] -0.045 | [8] 0.002 | IRAK-1-4 Inhibitor I -0.012 | ibrutinib -0.004 | [9] 0 | ralimetinib 0.006 | [10] 0.022 | [11] -0.005 | [12] 0.015 | [13] 0.031 | [14] -0.041 | [15] -0.012 | [16] -0.016

EEF1AKMT4 (UniProt P0DPD7)
Sequence of UniProt P0DPD7 (P0DPD7 whole entry, looked up): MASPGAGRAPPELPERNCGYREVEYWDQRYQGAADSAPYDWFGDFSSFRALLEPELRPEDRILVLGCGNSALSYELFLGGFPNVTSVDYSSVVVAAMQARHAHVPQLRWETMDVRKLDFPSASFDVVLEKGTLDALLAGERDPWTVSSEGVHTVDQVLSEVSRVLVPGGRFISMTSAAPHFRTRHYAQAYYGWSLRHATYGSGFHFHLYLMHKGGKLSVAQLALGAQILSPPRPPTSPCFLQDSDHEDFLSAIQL
inactive: erlotinib 0.057 | [1] 0.097 | [2] 0.073 | [3] 0.025 | [4] 0.039 | [5] -0.021 | [6] -0.081 | [7] -0.019 | [8] 0.08 | IRAK-1-4 Inhibitor I 0.107 | ibrutinib 0.023 | [9] -0.012 | ralimetinib -0.003 | [10] -0.053 | [11] 0.003 | [12] -0.006 | [13] -0.055 | [14] -0.029 | [15] -0.029 | [16] 0.069

DYNC1I2 isoform 5 (UniProt Q13409)
inactive: erlotinib -0.005 | [1] 0.001 | [2] -0.001 | [3] 0.009 | [4] 0 | [5] 0.009 | [6] 0.019 | [7] -0.007 | [8] 0.016 | IRAK-1-4 Inhibitor I 0.018 | ibrutinib 0.022 | [9] -0.021 | ralimetinib 0 | [10] -0.014 | [11] 0.004 | [12] 0.012 | [13] -0.007 | [14] -0.012 | [15] 0.008 | [16] -0.003

EIF1 (UniProt P41567)
Sequence of UniProt P41567 (P41567 whole entry, looked up): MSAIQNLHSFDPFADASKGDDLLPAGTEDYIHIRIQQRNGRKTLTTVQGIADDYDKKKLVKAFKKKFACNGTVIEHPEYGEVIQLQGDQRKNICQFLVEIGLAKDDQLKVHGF
inactive: erlotinib -0.006 | [1] -0.022 | [2] 0.063 | [3] -0.031 | [4] -0.004 | [5] 0.044 | [6] 0.011 | [7] -0.027 | [8] -0.023 | IRAK-1-4 Inhibitor I 0.02 | ibrutinib 0.026 | [9] 0.015 | ralimetinib -0.016 | [10] 0.011 | [11] 0 | [12] -0.114 | [13] 0.059 | [14] 0.045 | [15] -0.043 | [16] -0.037

FTSJ1 (UniProt Q9UET6)
Sequence of UniProt Q9UET6 (Q9UET6 whole entry, looked up): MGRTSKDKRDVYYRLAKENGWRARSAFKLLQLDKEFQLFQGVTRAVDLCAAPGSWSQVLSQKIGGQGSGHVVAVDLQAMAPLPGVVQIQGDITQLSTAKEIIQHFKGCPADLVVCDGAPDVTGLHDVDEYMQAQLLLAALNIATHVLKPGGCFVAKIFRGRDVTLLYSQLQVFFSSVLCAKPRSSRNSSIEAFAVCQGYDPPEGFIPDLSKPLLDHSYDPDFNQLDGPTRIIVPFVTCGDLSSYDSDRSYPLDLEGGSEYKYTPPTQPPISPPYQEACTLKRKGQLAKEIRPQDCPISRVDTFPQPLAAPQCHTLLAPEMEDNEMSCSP
inactive: erlotinib -0.008 | [1] 0 | [2] 0.039 | [3] 0.005 | [4] -0.025 | [5] 0.07 | [6] 0.034 | [7] -0.007 | [8] 0.016 | IRAK-1-4 Inhibitor I 0.019 | ibrutinib 0.004 | [9] -0.006 | ralimetinib -0.03 | [10] 0.094 | [11] -0.054 | [12] 0.011 | [13] 0.069 | [14] -0.024 | [15] 0.062 | [16] 0.03

ECH1 (UniProt Q13011)
Sequence of UniProt Q13011 (Q13011 whole entry, looked up): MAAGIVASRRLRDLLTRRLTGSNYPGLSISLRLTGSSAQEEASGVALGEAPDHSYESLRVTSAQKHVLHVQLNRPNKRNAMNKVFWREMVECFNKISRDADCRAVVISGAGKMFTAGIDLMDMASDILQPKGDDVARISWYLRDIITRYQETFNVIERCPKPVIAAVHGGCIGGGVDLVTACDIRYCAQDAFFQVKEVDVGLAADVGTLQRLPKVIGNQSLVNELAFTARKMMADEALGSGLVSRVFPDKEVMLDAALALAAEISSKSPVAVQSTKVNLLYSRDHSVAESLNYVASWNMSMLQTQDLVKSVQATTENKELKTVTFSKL
inactive: erlotinib -0.041 | [1] -0.049 | [2] -0.022 | [3] 0.002 | [4] -0.022 | [6] 0.232 | [7] -0.009 | [8] 0.017 | IRAK-1-4 Inhibitor I -0.007 | ibrutinib -0.035 | [9] -0.02 | ralimetinib 0.064 | [10] -0.036 | [11] -0.033 | [12] 0.04 | [13] -0.02 | [14] -0.017 | [15] -0.018 | [16] 0.013
active: [5] 0.499

EDC4 (UniProt Q6P2E9)
inactive: erlotinib 0.002 | [1] -0.026 | [2] -0.022 | [3] 0.001 | [4] 0.006 | [5] -0.001 | [6] -0.02 | [7] -0.015 | [8] 0.014 | IRAK-1-4 Inhibitor I 0.013 | ibrutinib -0.001 | [9] 0.001 | ralimetinib 0.028 | [10] -0.009 | [11] -0.011 | [12] 0.004 | [13] -0.006 | [14] 0.006 | [15] 0 | [16] -0.019
